PubChem BioAssay
Activity calls are given as the source filed them.

Legend:
[1] = anti-His antibody binders, primary screen, artefact control for SMM control protein annotation, biochemical, small-molecule microarray, 635 nm fluorescence (AID 1128); settings: anti-His Alexa647 antibody binding, higher = more signal;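 note: score merges feature fluorescence with signal-to-noise for each printed compound spot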
[2] = system: Human papillomavirus type 1a E7 protein (residues 1-88); assay: HPV1a E7 small-molecule binders, primary screen, biochemical, small-molecule microarray, residues 1-88, 635 nm (AID 1129); settings: small-molecule microarray binding, fluorescence 635 nm; higher = more signal
[3] = biological target: Focal adhesion kinase 1 (Homo sapiens) (UniProt Q05397); assay: small-molecule microarray binders of FAK, primary screen, biochemical, 635/667 nm fluorescence, BSA, DTT (AID 1130); settings: PTK2 binding, 635 nm fluorescence, higher = more signal;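 note: composite of spot emission at 667 nm and signal to noise over triplicate slides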
[4] = system: Fibrinogen (Alexa647-labelled); assay: fibrinogen binders on compound microarrays, profiling panel, artefact control for SMM control-protein annotation, biochemical, small-molecule microarray, 635/667 nm fluorescence (AID 1131); settings: fibrinogen-A647 binding fluorescence, higher = more signal;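 note: z-score merges 667 nm fluorescence with per-spot signal-to-noise over triplicate slides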
[5] = biological target: Follistatin (Homo sapiens) (UniProt P19883); assay: follistatin binders on small-molecule microarrays, primary screen, biochemical, small-molecule microarray, 635/667 nm fluorescence (AID 1132); settings: FST binding, 635 nm fluorescence, higher = more signal
[6] = biological target: Fibroblast growth factor 2 (Homo sapiens) (UniProt P09038); assay: FGF2 binders on small-molecule microarrays, primary screen, biochemical, small-molecule microarray, 635/667 nm fluorescence (AID 1133); settings: small-molecule microarray binding, FGF2, fluorescence 635/667; higher = more signal
[7] = mitochondrial membrane potential change in A549 cells, profiling panel, cell-based, JC-1 fluorescence, basal, 24 h, 100 nL (AID 1138); settings: higher = more signal;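 note: A549 lung adenocarcinoma cells under basal conditions with no added stimulus; test concentration not given here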
[8] = system: Lefty1; assay: Lefty1 binders on small-molecule microarrays, primary screen, biochemical, small-molecule microarray, 635/667 nm fluorescence (AID 1139); settings: small-molecule microarray binding, fluorescence 635/667; higher = more signal
[9] = system: wheat germ agglutinin (Triticum aestivum), Alexa647-labelled; assay: wheat germ agglutinin binders on compound microarrays, profiling panel, artefact control for SMM control-protein annotation, biochemical, small-molecule microarray, 635/667 nm fluorescence (AID 1140); settings: WGA-A647 binding, 635 nm fluorescence, higher = more signal;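 note: score merges 667 nm feature emission with signal to noise over triplicate slides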
[10] = biological target: Luciferin 4-monooxygenase (Photinus pyralis) (UniProt P08659); assay: firefly luciferase enzyme inhibitors, primary screen, biochemical, luminescence, purified enzyme, 2006 set (AID 1141); settings: SteadyGlo luminescence, 30 min, higher = more signal, called active from +8 up or from −8 down;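 note: cell-free assay with purified firefly luciferase at 100 ng per well in PBS; test concentration not given here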
[11] = system: Wnt5a (protein binding on small-molecule microarray); assay: Wnt5a binders on small-molecule microarray, primary screen, biophysical, 635/667 nm fluorescence (AID 1142); settings: 635 nm fluorescence, higher = more signal;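 note: fluorescence read at 667 nm with signal to noise per printed feature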
[12] = cell viability in Huh7 cells, primary screen, cytotoxicity control for HCV replication inhibitor project, CellTiter-Glo luminescence, basal, 48 h (AID 1143); settings: Huh7 HCV replicon, higher = more signal, called active from +8 up or from −8 down;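 note: Huh7 hepatoma cells carrying a hepatitis C replication reporter with no stimulus; test concentration not given here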
[13] = CREB reporter modulators without forskolin, primary screen, cell-based, PC12, CRE-LacZ reporter, unstimulated (AID 1145); settings: no forskolin, luminescence, 4.5 h, higher = more signal, called active from +8 up or from −8 down
[14] = CREB reporter modulators under forskolin, primary screen, cell-based, PC12, CRE-LacZ reporter, forskolin-stimulated (AID 1146); settings: luminescence, 4.5 h, higher = more signal, called active from +8 up or from −8 down;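 note: PC12 cells with 6xCRE LacZ reporter stimulated by forskolin 10 µM; beta-galactosidase reporter signal reflecting CREB driven transcription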
[15] = biological target: Streptavidin (Streptomyces avidinii) (UniProt P22629); assay: streptavidin binders on small-molecule microarray, primary screen, artefact control for SMM compound annotation, biophysical, 635/667 nm fluorescence (AID 1147); settings: streptavidin binding, higher = more signal;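 note: signal reflects streptavidin binding to arrayed compounds as a control protein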
[16] = small-molecule binders of probe aInhba, primary screen, biochemical, small-molecule microarray, 635/667 nm fluorescence (AID 1148); settings: higher = more signal;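 note: score merges 667nm spot fluorescence with signal-to-noise for antibody binding to printed compounds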
[17] = biological target: Torsin-1A (Homo sapiens) (UniProt O14656); assay: torsin A binders from cell lysate, primary screen, small-molecule microarray, wild-type, 635/667 nm (AID 1149); settings: COS7 hTOR1A-WT lysate, 635 nm fluorescence, higher = more signal
[18] = biological target: Torsin-1A (Homo sapiens) (UniProt O14656); assay: small-molecule binders of mutant TOR1A in lysate, primary screen, cell lysate, small-molecule microarray, COS7 lysate, 635/667 nm fluorescence (AID 1150); settings: COS7 hTOR1A mutant lysate, 635 nm fluorescence, higher = more signal;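 note: score pools 667 nm emission and signal to noise measuring lysate protein binding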
[19] = system: Sonic hedgehog protein (Shh); assay: small-molecule binders of Shh protein, primary screen, biochemical, small-molecule microarray, 635/667 nm fluorescence (AID 1151); settings: small-molecule microarray binding, 635 nm fluorescence; higher = more signal;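 note: Shh protein binding to compounds spotted on small-molecule microarray slides; score combines spot fluorescence intensity with signal-to-noise across triplicate slides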

Sequence of Focal adhesion kinase 1 (Homo sapiens) (Q05397 whole entry, looked up): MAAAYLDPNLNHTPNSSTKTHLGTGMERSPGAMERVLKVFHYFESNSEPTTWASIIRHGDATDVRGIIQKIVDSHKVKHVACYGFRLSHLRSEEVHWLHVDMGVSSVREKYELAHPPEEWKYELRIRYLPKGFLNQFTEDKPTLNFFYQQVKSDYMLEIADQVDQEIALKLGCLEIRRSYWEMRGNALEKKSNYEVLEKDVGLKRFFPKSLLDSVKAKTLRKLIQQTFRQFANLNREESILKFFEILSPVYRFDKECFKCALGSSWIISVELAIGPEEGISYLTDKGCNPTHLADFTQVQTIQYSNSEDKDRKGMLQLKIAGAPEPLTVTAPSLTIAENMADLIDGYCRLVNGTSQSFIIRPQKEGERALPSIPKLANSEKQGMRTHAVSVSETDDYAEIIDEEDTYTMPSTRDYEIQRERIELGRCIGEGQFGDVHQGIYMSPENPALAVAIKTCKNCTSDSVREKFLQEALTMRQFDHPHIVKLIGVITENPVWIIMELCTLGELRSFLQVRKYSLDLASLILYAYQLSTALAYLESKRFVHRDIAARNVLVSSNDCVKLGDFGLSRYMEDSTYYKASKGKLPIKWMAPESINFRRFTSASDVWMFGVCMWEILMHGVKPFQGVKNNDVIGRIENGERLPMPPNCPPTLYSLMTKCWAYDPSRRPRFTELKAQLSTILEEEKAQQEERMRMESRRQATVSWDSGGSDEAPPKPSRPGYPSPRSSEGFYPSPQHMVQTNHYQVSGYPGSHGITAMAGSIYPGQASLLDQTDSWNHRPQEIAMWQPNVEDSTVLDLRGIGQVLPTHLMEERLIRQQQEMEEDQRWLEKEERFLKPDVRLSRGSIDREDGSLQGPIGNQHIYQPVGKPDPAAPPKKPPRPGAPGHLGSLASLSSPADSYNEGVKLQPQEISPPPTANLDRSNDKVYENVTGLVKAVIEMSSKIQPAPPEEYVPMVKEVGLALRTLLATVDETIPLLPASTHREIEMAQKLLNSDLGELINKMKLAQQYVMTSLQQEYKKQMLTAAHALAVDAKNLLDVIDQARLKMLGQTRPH
Sequence of Follistatin (Homo sapiens) (P19883 whole entry, looked up): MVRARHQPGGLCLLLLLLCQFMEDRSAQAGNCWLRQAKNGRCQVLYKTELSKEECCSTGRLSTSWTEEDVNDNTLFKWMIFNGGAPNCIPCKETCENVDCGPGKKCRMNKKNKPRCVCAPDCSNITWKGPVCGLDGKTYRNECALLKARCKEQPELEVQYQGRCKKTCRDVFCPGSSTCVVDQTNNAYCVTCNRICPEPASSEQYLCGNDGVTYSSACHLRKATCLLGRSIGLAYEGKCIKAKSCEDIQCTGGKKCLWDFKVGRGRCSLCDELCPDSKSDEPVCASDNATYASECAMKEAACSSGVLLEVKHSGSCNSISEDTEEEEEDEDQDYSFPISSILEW
Sequence of Fibroblast growth factor 2 (Homo sapiens) (P09038 whole entry, looked up): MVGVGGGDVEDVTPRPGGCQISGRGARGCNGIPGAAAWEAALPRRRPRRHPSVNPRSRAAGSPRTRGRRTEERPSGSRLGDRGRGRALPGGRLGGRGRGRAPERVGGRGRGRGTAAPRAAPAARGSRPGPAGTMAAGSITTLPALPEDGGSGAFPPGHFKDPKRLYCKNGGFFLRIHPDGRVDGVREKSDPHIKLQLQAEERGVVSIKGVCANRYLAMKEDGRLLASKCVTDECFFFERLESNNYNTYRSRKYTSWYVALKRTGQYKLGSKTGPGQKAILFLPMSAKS
Sequence of Torsin-1A (Homo sapiens) (O14656 whole entry, looked up): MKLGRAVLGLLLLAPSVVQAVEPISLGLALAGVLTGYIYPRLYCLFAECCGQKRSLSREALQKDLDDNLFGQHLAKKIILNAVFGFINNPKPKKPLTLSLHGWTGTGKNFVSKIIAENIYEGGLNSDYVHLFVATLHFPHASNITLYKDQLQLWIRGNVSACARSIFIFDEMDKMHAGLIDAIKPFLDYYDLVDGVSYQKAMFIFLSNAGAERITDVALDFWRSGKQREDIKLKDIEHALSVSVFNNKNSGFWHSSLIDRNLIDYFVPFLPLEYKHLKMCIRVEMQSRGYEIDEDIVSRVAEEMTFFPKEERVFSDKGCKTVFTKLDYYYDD
Sequence of Streptavidin (Streptomyces avidinii) (P22629 whole entry, looked up): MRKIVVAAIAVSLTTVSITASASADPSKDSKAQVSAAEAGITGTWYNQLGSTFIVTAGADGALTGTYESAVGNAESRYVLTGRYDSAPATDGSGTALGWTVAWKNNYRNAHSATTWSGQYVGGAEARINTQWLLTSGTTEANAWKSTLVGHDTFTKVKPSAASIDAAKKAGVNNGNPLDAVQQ
Sequence of Luciferin 4-monooxygenase (Photinus pyralis) (P08659 whole entry, looked up): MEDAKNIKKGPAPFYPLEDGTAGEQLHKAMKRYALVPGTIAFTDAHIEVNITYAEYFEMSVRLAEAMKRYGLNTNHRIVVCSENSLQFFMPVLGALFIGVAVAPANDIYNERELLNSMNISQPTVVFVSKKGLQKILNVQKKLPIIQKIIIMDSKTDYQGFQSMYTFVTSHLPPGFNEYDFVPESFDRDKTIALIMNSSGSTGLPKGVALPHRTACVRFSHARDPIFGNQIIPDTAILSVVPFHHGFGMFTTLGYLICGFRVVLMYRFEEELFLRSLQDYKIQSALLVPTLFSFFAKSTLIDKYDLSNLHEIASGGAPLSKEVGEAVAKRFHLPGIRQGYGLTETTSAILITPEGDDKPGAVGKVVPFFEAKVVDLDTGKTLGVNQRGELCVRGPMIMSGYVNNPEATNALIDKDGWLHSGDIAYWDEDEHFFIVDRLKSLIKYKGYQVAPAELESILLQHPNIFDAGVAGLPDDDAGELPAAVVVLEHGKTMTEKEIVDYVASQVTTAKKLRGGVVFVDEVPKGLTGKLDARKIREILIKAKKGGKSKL

| Structure (SMILES) | composite z-score [1] | composite z-score [2] | composite z-score [3] | composite z-score [4] | composite z-score [5] | composite z-score [6] | z-score [7] | composite z-score [8] | composite z-score [9] | z-score [10] | composite z-score [11] | z-score [12] | z-score [13] | z-score [14] | composite z-score [15] | composite z-score [16] | composite z-score [17] | composite z-score [18] | composite z-score [19] |
| --- | --- | --- | --- | --- | --- | --- | --- | --- | --- | --- | --- | --- | --- | --- | --- | --- | --- | --- | --- |
| C=CCC(OC(C)=O)[C@@H]1[C@@H](N(Cc2cc3ccccc3o2)C(=O)Cc2ccc(F)cc2)c2cc(OCCCO)ccc2N1C(=O)c1ccc(-c2ccccc2)cc1 (stereo partly specified) | -1.6 | -0.844 | -0.341 | -1.2 | 0.0166 | -0.287 | 2.35 | -0.234 | -0.681 | -1.06 (inactive) | -0.125 | 0.15 (inactive) | 0.787 (inactive) | -0.775 (inactive) | -0.117 | -0.0313 | -0.583 | -0.159 | 0.0351 |
| C[C@@H]1CC[C@H]2C(=O)N3[C@@H](CC[C@@H](C)[C@@H]3c3cccc(N4CCOCC4)c3)C(=O)N2[C@H]1c1cccc(Br)c1 | 1.52 | 1.04 | -0.0269 | 0.783 | 1.12 | 0.555 | 2.96 | 1.15 | 1.04 | -1.13 (inactive) | 0.205 | -0.167 (inactive) | 4.71 (inactive) | -0.902 (inactive) | 0.63 | 0.0561 | 0.472 | 0.418 | 0.994 |
| [N-]=[N+]=Nc1ccccc1C[C@@]1(C(=O)N2CCOCC2)N=C(c2ccc(OCCCO)cc2)O[C@@H]1c1ccccc1N=[N+]=[N-] | 2.48 | 1.19 | 1.41 | 0.886 | 1.42 | 0.667 | 2.03 | 0.0674 | 1.22 | -3.69 (inactive) | 0.372 | -5.17 (inactive) | 2.75 (inactive) | -1.37 (inactive) | 0.955 | 0.0982 | 0.644 | 0.407 | 0.174 |
| CCN1C(C)=C(C(=O)OC)[C@@H](c2ccccc2)N2C(=O)[C@](O)(C(=O)OC)[C@@H](c3ccccc3)C(C(C)=O)=C12 | 0.189 | 0.0108 | -0.413 | -1.11 | 0.679 | 1.05 | -0.21 | 1.1 | -0.531 | -1.03 (inactive) | 0.223 | -5.29 (inactive) | 0.106 (inactive) | -1.04 (inactive) | -0.0371 | -0.177 | 0.142 | 0.355 | 1.75 |
| CCN1C(C)=C(C(=O)OC)[C@@H](c2ccccc2)N2C(=O)[C@@]3(C(=O)OC)O[C@@]12[C@@H]1C(=O)N(c2ccccc2)C(=O)[C@@H]13 | 1.44 | 0.678 | 0.231 | 0.389 | 0.462 | 1.51 | 0.507 | 1.27 | 0.238 | -0.569 (inactive) | 0.313 | -1.77 (inactive) | 0.384 (inactive) | -1.28 (inactive) | 0.424 | -0.211 | 0.224 | 0.644 | 0.798 |
| C=CCN(C(=O)C1N(c2ccc(CCO)cc2)C(=O)C2C(C(=O)O)C3C=CC21O3)C(C)(C)C (stereo unspecified) | -1.51 | -0.55 | -0.612 | -1.4 | -2.8 | -2.13 | -0.112 | -3.43 | -2.09 | -0.163 (inactive) | -0.505 | -1.93 (inactive) | -0.623 (inactive) | -0.819 (inactive) | -2.01 | -0.227 | -3.07 | -1.77 | -1.34 |
| CO[C@H]1COC(=O)[C@@H](Cc2ccccc2)NC(=O)[C@@H](C)COC(=O)CC=C[C@@H]1C | -0.28 | -0.0865 | -0.112 | -0.277 | 1.24 | 1.01 | 1.3 | 1.01 | -0.744 | -1.16 (inactive) | -0.0866 | 0.7 (inactive) | 8.02 (active) | -0.445 (inactive) | -0.282 | -0.263 | 0.379 | -0.0112 | 1.02 |
| COCCOC(=O)N1C(=O)[C@@]2(c3cc(C#CCNC(N)=O)ccc31)[C@H](c1ccc(OCCO)cc1)N1[C@H](c3ccccc3)[C@H](c3ccccc3)OC(=O)[C@H]1[C@@H]2C(=O)Nc1nc2ccccc2s1 | 0.0799 | -0.393 | 0.0616 | 0.398 | 1.28 | 0.779 | -2.32 | 0.83 | 0.755 | -3.42 (inactive) | 0.483 | -1.6 (inactive) | 0.627 (inactive) | -1.2 (inactive) | 0.422 | -0.224 | 0.72 | 0.471 | 1.6 |
| C/C(=N\O)C(=O)NCCCCCNC(=O)OCc1ccccc1 | 0.443 | 0.783 | 0.317 | 0.825 | 0.7 | 0.545 | 2.02 | 0.93 | 0.3 | -1.72 (inactive) | 0.321 | -0.564 (inactive) | 1.67 (inactive) | -1.47 (inactive) | 1.24 | -0.0471 | 0.228 | 0.173 | 0.371 |
